This is a sample that favours compounds with a hit; in the whole collection about 1.7% have one here.
PTHR1 agonist: PTHR1 (human) receptor agonism. actives 0.075% (n = 410,000). HEK293 GP2 PTHR1 cells, GloSensor cAMP luminescence, 1 h. AID 743266. Q03431. Potency, µM (titrated, usually from 115 µM), for inactives: at the highest dose activation, hits mostly activators; further: nearly all actives have a fitted effect of over 55% in size
Target sequence (Q03431 whole entry, looked up): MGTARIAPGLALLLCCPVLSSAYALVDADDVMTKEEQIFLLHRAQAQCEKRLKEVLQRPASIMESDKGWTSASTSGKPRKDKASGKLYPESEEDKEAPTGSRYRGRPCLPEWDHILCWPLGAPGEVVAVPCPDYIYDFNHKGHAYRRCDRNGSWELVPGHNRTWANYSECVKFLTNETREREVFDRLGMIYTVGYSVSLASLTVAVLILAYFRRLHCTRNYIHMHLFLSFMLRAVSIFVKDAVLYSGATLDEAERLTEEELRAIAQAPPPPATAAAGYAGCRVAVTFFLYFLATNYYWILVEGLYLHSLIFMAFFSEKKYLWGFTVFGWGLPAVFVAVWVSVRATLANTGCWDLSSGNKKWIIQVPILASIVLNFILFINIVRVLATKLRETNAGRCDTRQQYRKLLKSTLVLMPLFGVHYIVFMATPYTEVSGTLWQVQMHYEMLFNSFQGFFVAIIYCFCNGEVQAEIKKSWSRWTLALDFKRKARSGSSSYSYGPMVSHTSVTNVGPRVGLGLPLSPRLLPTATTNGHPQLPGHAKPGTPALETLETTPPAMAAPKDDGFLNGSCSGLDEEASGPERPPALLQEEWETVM
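HEK-293-derived GP2 cells expressing PTHR1 and a GloSensor cAMP reporter, 3,000/well, plated overnight, given luciferin plus IBMX (each 0.5 mM as added) for 1 h at 37 °C, then compound for 1 h at 37 °C. Luminescence was read after 15 min at room temperature.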
GLP1R inv ag: GLP-1 receptor (human) inverse agonism. actives 1.6% (n = 410,000). Potency, µM (titrated, usually from 38.3 µM), inactives show top-dose activity change, negative = inhibition, actives largely listed as inhibitors. HEK293 GLP-1R CRE-luciferase, luminescence, 24 h; GLP-1R form is constitutively active. P43220; further: on the % scale 0 is the no-effect control and ±100 the full control effect; nearly all actives have a fitted effect of over 55% in size
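Inverse agonism was detected as reduced cAMP-driven luciferase luminescence after 24 h compound treatment. The cells were HEK293 clones expressing constitutively active human GLP-1R with the reporter. Reporter-only and GPR119 cell lines served as counterscreen controls.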
GLP-1R agonist: activates the human GLP-1 receptor; actives 0.007% (n = 380,000); Potency, µM (titrated, usually from 45.6 µM), for the others: top-dose activation, most hits filed as activators; P43220; HEK293 GLP-1R CRE-luciferase, luminescence, 4-6 h; cells express a hypersensitive GLP-1R form; AID 624172; further: % of control where 0% means no effect
HEK293 tox: cytotoxicity in counter-screen for GLP-1R inverse agonists. HEK293 cAMP-luciferase reporter cells, luminescence, 24 h. Potency, µM (highest dose often 38.3 µM), without a hit: at the top dose activity change, negative = inhibition, most hits filed as inhibitors. actives 0.13% (n = 410,000). AID 624418;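 further: loss of luciferase light is scored as toxicity; on the % scale 0 is the no-effect control and ±100 the full control effect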
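Here, cytotoxicity is scored as loss of luminescence. The MLSMR collection was tested on cells seeded in medium containing 10% Nu serum, with a 24 hr compound exposure preceded by 12 hours of culture.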
Numbers without * were called inactive; i = inactive; ? = inconclusive; . = no result given; [ ] = dose if it differs, or a comment. The call rests on the fitted dose curve; in most records, active means well fitted curve in the direction sought with a large enough effect; inconclusive means small, poorly fitted or top-dose-only effect, or another doubt; inactive means no such curve, though single readings can be large; an effect the other way counts as inactive or inconclusive. Potency means the concentration at half of the fitted maximal effect.

SMILES	PTHR1 agonist	GLP1R inv ag	GLP-1R agonist	HEK293 tox
Cc1oc2c(c1C(=O)NCc1cccnc1)C(=O)c1ccccc1C2=O	-14.2%	3.16µM*	-13.6%	?
O=C(Cc1ccc(Br)cc1)NCc1ccccc1	-21.3%	?	0.0%	?
Cc1oc(-c2cccc(Cl)c2)nc1CN1CCC(C(=O)NCCCN2CCN(c3ccc(F)cc3)CC2)CC1	-3.2%	?	.	7.6%
CCCCNC(C)(C)[P+](=O)O	.	.	-6.7%	.
O=C(c1ccccc1)c1nn(-c2ccc(Cl)cc2)c(=O)cc1C(F)(F)F	-11.1%	3.98µM*	30.3%	?
O=C(NC(c1ccc(F)cc1)c1ccc2ccccc2n1)C1CCN(CCOc2ccc(Cl)cc2)CC1 (configuration not stated)	-13.7%	6.31µM*	-6.4%	?
O=C1C=C(N2CC2)c2ccccc2C1=O	i	-11.6%	-5.7%	-16.4%
CCc1cc(C(=O)N2CCN(c3ccccc3OC)CC2)sc1C	-4.7%	?	13.3%	?
O=C(Nc1ccc([N+](=O)[O-])cc1)Nc1ccc(OC(F)F)c(Cl)c1	-40.7%	3.55µM*	-8.3%	?
CCCCCn1c(=O)c(C(=O)NCc2ccncc2)c(O)c2ccccc21	-40.2%	0.0%	1.8%	-5.2%
COc1cccc(OC)c1C(=O)NC(=S)N1CCN(c2ccc(C(F)(F)F)cc2[N+](=O)[O-])CC1	-10.5%[57.5 µM]	?	-10.1%	?
Cc1ccc(/C=C/C(=O)c2ccc(O)cc2)cc1	-57.9%	?	-3.4%	?
O=C(CNC(=O)OCc1ccccc1)Nc1ccc(Br)cc1C(=O)c1ccccc1Cl	-12.7%	?	0.0%	-22.4%
CCCCCSc1cc(O)c(C(CNC)C(C)C)cc1OC (configuration not stated)	-0.9%	10µM*	9.5%	-16.1%
COc1cccc(NP(=O)(Oc2ccccc2Cl)Oc2ccccc2Cl)c1	i	?	7.8%	?
COc1ccc([C@H]2C[C@@H](O)[C@H](n3cc(COC(=O)c4ccccc4)nn3)CN2CC2CCCCC2)cc1	i	11.2µM*	-0.7%	-28.6%
CCCCN(Cc1ccccc1)C1CCN(CCc2ccccc2)CC1	i	10µM*	0.9%	-2.1%
Cc1ccc([C@H]2C[C@@H](O)[C@H](n3cc(COC(=O)c4ccccc4)nn3)CN2CC2CCCCC2)cc1	-26.0%	3.5%	-1.3%	12.6%
Cc1cc(C)c(C(=O)/C=C/c2ccc(C(C)C)cc2)c(=O)[nH]1	-17.9%	1.41µM*	-3.3%	?
C=C(CN(C)C)C(=O)c1ccc(C)cc1C	-4.1%	?	-13.3%	10µM*
CN(C)C(=O)Oc1ccc(OC(=O)N(C)C)cc1	i	4.8%	-1.6%	1.6%
CCN(CC)C(=O)c1ccc(NC(=O)COc2ccc([N+](=O)[O-])cc2Cl)cc1	-21.0%	?	-0.2%	-1.4%
Cc1ccc([C@H]2C[C@@H](n3cc(C4CC4)nn3)[C@H](O)CN2CC2CCCCC2)cc1	i	-17.1%	-5.9%	6.5%
C[C@]12CC[C@@H]3c4ccc(OC(=O)N(CCCl)CCCl)cc4CC[C@@H]3[C@H]1CC[C@@H]2OP(=O)(O)O	.	.	-6.4%	.
CCc1ccc(/C=C2\SC(=S)N(CCCC(=O)N(CCO)c3ccccc3)C2=O)cc1	-20.0%	10µM*	-5.4%	?
SMILES	PTHR1 agonist	GLP1R inv ag	GLP-1R agonist	HEK293 tox
O=C(CN1CCNCC1)N1CCOCC1	i	32.3%	-2.1%	0.1%
COP(C)(=O)c1c(C)nn(-c2ccccc2)c1C (configuration not stated)	?	1.8%	-4.2%	-5.8%
O=C(Nc1ccccc1Cl)c1ccccc1Oc1ccc(C(F)(F)F)cc1[N+](=O)[O-]	i	7.08µM*	-43.5%	?
CCCCCSc1cc(OC)c(CCN(C)C)cc1OC	i	?	-4.7%	-25.0%
CC(Cc1ccccc1Sc1ccccc1O)N(C)C (configuration not stated)	-35.5%[57.5 µM]	7.94µM*	-14.7%	5.7%
COc1ccc(CN2Cc3cnnn3-c3ccccc3C2C#N)cc1 (configuration not stated)	-95.3%	2.82µM*	-13.0%	?
NNC(=O)c1ccc(OCC2CC(c3ccc(Cl)cc3)=NO2)cc1 (configuration not stated)	-33.8%	12.6µM*	3.1%	12.6µM*
Cc1ccc(C)c(NC(=O)C(Sc2nc3ccc(C)cc3[nH]2)c2ccccc2)c1 (configuration not stated)	-48.2%	3.16µM*	0.6%	?
COc1ccc(-c2nc(CSCC(=O)N3CCN(c4ccc(F)cc4)CC3)c(C)o2)cc1	i	?	.	15.8%
c1ccc(CCN2CCC(N3CCN(c4ccccc4)CC3)CC2)cc1	11.6%[57.5 µM]	1.1%	14.3%	3.5%
N#CC1c2ccccc2-n2nncc2CN1Cc1cc(Cl)cc(Cl)c1 (configuration not stated)	-28.8%	1.26µM*	-13.0%	?
CCCCNc1cc(C)nc(NCc2ccccc2)n1	-74.7%[57.5 µM]	?	9.4%	11.2µM*
CN(C)C(=O)Oc1ccc(OCc2nc3ccccc3[nH]2)cc1	-37.6%	7.08µM*	-26.9%	15.8%
C[C@@H](N)[C@@H](O)c1ccc(O)c(O)c1	.	.	33.7%	.
Cn1c(=O)[nH]c(=O)c2c1nc([N+](=O)[O-])n2Cc1ccccc1	-41.7%	?	-4.7%	10µM*
O=P(Nc1cccc(Cl)c1)(Oc1ccccc1)Oc1ccccc1	-14.4%	8.91µM*	3.4%	-18.5%
COc1cccc(NP(=O)(Oc2ccccc2)Oc2ccccc2)c1	-35.2%	5.01µM*	-3.8%	10.6%
COC(=O)NC(NC(=S)Nc1ccc([N+](=O)[O-])cc1)C(Cl)(Cl)Cl (configuration not stated)	-0.4%	11.2µM*	-35.8%	?
O=C(CCCN1C(=O)/C(=C\c2ccccc2)SC1=S)N1CCOCC1	-12.8%	?	-11.3%	?
CN(C(=O)CNC(=O)OCc1ccccc1)c1ccc(Br)cc1C(=O)c1ccccc1Cl	-45.0%	2.82µM*	-3.8%	?
Cc1cccc(C)c1NC(=O)C(c1ccncc1)n1c(=O)c(-c2cc3ccccc3[nH]2)nc2ccccc21 (configuration not stated)	-17.2%	?	.	256.2%
O=C1C=C(N2CCOCC2)c2ccccc2C1=O	-41.0%	?	-8.9%	11.2µM*
COc1ccccc1N1CCN(C(=O)c2sc3nc(C)nc(N4CCN(c5ccccn5)CC4)c3c2C)CC1	i	5.01µM*	-0.4%	?
O=C(C1CCCN(S(=O)(=O)c2cccc3nsnc23)C1)N1CCN(c2cccc(Cl)c2)CC1 (configuration not stated)	-50.3%	-0.3%	-4.0%	1.9%
C#CCN(C)[C@H](C)Cc1ccccc1	-17.0%	9.4%	-1.1%	6.2%
CCOC(=O)c1sc(NC(=O)Nc2cccc(Cl)c2)cc1C	-24.7%	3.55µM*	-13.0%	?
COc1ccc(C(=O)Oc2c(Sc3ccccc3)c(C)nn2-c2ccccc2)c(OC)c1	i	12.6µM*	.	?

Screens as filed in PubChem.
